From PubChem
Most compounds without a hit are left out; they make up all but 10% or so of the library.
HP1b binding inh: HTS for Inhibitors of HP1-beta Chromodomain Interactions with Methylated Histone Tails; Chromobox protein homolog 1 (Homo sapiens), P83916; AID 540317, 2011; 0.56% of 390,000 active; Potency, µM (titrated, usually from 114 µM), usual class: inhibitors; AlphaScreen HP1-beta / biotin-H3K9me3 peptide binding; further: nearly all actives have a fitted effect of over 70% in size
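Compound inhibition of the preformed complex between 50 nM HP1-beta and 50 nM biotinylated H3K9me3 peptide was read by AlphaScreen. Buffer was PBS pH 7.4 with 0.01% Tween-20. Incubations ran 30 min at room temperature, with 10 ug/mL donor/acceptor beads.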
GLS inhibitor: qHTS for Inhibitors of Glutaminase (GLS); Glutaminase kidney isoform, mitochondrial (Homo sapiens), O94925; GLS enzymatic activity, qHTS titration; Potency, µM (top dose mostly 45.5 µM), hits mostly inhibitors; 0.21% of 410,000 active; AID 624170, 2012
Target sequence (O94925 whole entry, looked up, canonical isoform): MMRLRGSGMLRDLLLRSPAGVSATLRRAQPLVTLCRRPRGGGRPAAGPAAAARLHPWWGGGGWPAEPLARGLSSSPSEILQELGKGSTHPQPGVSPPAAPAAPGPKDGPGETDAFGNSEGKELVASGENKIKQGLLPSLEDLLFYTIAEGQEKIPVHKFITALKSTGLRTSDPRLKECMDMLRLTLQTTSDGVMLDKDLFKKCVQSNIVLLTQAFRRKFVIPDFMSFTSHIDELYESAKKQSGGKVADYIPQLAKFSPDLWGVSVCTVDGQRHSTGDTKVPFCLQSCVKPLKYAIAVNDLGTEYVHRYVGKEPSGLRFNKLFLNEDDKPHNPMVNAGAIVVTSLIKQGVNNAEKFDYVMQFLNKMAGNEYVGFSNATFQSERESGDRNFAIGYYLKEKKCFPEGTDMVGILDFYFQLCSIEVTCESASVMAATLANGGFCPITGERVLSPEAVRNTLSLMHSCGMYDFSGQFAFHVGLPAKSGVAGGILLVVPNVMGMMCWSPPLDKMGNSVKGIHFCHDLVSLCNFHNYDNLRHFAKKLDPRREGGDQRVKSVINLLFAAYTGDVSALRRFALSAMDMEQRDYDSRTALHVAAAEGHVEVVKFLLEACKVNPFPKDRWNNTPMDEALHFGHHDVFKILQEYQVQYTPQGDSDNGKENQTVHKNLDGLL
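Read-out is an Amplex red fluorescence increase coupled through glutamate oxidase and HRP, measured before and after 30 min room-temperature incubation. hKGA is in 45 mM KH2PO4 (pH 8.2) with 0.02% Tween-20; glutamine added as 1mM solution.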
JMJD2A Tudor: qHTS Assay for Inhibitors of JMJD2A-Tudor Domain. 4.4% of 390,000 active. AID 504339, 2011. Potency, µM (titrated, usually from 114 µM), hits mostly inhibitors. AlphaScreen JMJD2A-Tudor / H3K4me3 peptide binding; further: nearly all actives have a fitted effect of over 50% in size
BAZ2B inh: qHTS Assay for Inhibitors of BAZ2B; Bromodomain adjacent to zinc finger domain protein 2B (Homo sapiens), Q9UIF8; AlphaScreen BAZ2B-H3K14Ac peptide displacement; Potency, µM (doses to about 114 µM), usual class: inhibitors; 4.4% of 360,000 active; further: nearly all actives have a fitted effect of over 60% in size
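Inhibition is scored as reduced AlphaScreen emission. The BAZ2B/b-H3(5-23)K14Ac complex (50 nM each) in PBS pH 7.4, 0.01% Tween-20 meets compound (up to 110 uM) for 30 min at RT before bead addition.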
G9a inh: qHTS Assay for Inhibitors of Histone Lysine Methyltransferase G9a | Histone-lysine N-methyltransferase EHMT2 (Homo sapiens), Q96KQ7 | G9a H3K9 monomethylation, AlphaScreen, 2 h | Potency, µM (series often up to 102 µM), usual class: inhibitors | 8.8% of 350,000 active | AID 504332, 2011; further: nearly all actives have a fitted effect of over 75% in size
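Quantitative HTS format: methyltransferase activity on a biotin-tagged H3K9 peptide is measured by AlphaScreen, using a rabbit anti-monomethyl-H3K9 antibody with streptavidin donor and anti-IgG acceptor beads. Final levels are 20 nM enzyme, 500 nM peptide, 20 uM SAM; 2 h RT.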
Large screens that a line does not name were inactive. The call rests on the fitted dose curve; in most records, active means well fitted curve in the direction sought with a large enough effect; inconclusive means small, poorly fitted or top-dose-only effect, or another doubt; inactive means no such curve, though single readings can be large; an effect the other way counts as inactive or inconclusive.

O=C(CSc1nccn1Cc1ccccc1)Nc1nc2ccccc2s1	JMJD2A Tudor 50.1µM, BAZ2B inh inconclusive
C[n+]1ccccc1/C=C/c1ccc(F)c(F)c1	BAZ2B inh inconclusive
COc1ccccc1/C=C/C=N/n1c(-c2cc(-c3ccccc3)n[nH]2)n[nH]c1=S	JMJD2A Tudor inconclusive, G9a inh inconclusive
COc1ccc(NC(=O)c2ccc(-c3ccccc3Cl)o2)cc1	G9a inh 79.4µM
CCOc1cc([N+](=O)[O-])cc(/C=N/NC(=O)c2c(-c3ccccc3)noc2C)c1O	JMJD2A Tudor 79.4µM, BAZ2B inh 22.4µM, G9a inh inconclusive
CC(C)c1ccc(OCc2ccc(C(=O)O)o2)cc1	BAZ2B inh 79µM, G9a inh inconclusive
O=C(NCC(=O)N1CCCCCCC1)c1ccc(Cl)c(Cl)c1	none (no result: HP1b binding inh, JMJD2A Tudor, BAZ2B inh, G9a inh)
O=C(COC(=O)C1CC1)NC(=O)c1ccccc1	none
Cc1c(/C(O)=C2/C(=O)C(=O)N(CCN3CCOCC3)C2c2ccccn2)cnn1-c1ccccc1 (stereo not given)	JMJD2A Tudor 50µM, BAZ2B inh 25µM, G9a inh 7.9µM
Cc1ccc(NC(=O)CN(C)C(=O)COC(=O)CCS(=O)(=O)c2ccc(C)cc2)cc1	none
O=C(c1ccccc1)c1ccc(O)cc1O	none
N#CC1=C(N)OC2=C(CCc3ccccc32)C1c1ccccc1Cl (stereo not given)	JMJD2A Tudor inconclusive, BAZ2B inh inconclusive
CCCCOc1ccc(C(=O)NCC2(N3CCN(C)CC3)CCCCC2)cc1	none
COc1ccc(/C=C/C(=O)NCCCN2CCCCCC2)cc1	JMJD2A Tudor inconclusive, G9a inh 50µM
O=C(COC(=O)Cc1ccc(S(=O)(=O)N2CCOCC2)s1)NCc1ccccc1	G9a inh inconclusive
COCCCN(CC(=O)O)S(=O)(=O)c1cccc(Cl)c1	G9a inh 50µM
CC(C)CCNC(=O)Nc1ccc2c(c1)N(Cc1ccccc1)C(=O)c1ccccc1S2	none
O=C(CC1OC(=O)c2ccccc21)Nc1ccc(Cl)c(S(=O)(=O)N2CCCCC2)c1 (stereo not given)	G9a inh 14µM
Cc1cccc2cc(CN(Cc3ccccc3)Cc3nnnn3Cc3ccccc3)c(=O)[nH]c12	none (no result: GLS inhibitor, BAZ2B inh, G9a inh)
Fc1ccc(Nc2c(-c3ccco3)nc3ccccn23)cc1	JMJD2A Tudor inconclusive, BAZ2B inh 44.7µM, G9a inh inconclusive
CN1CCC(=NNC(=O)C(=O)NC2CCCCC2)CC1	JMJD2A Tudor inconclusive
O=C(c1cc(-n2cnnc2)ccc1Cl)N1CCN(c2nc(-c3ccccc3)cs2)CC1	HP1b binding inh inconclusive, JMJD2A Tudor 56.2µM
CSc1nc2nc3c(cc2c(=O)n1-c1ccccc1C)CCCC3	G9a inh 7.08µM
COc1ccc(C(=O)c2c(C)oc3ccc(O)c(CN4CCOCC4)c23)cc1	G9a inh 44.7µM
Cc1ccccc1N1CC(C(=O)Nc2nnc(SCc3ccccn3)s2)CC1=O (stereo not given)	G9a inh inconclusive
COc1ccc(NC(=O)c2nc(S(=O)(=O)Cc3cccc(C)c3)ncc2Cl)c(OC)c1	none
CCOC(=O)C1=C(COC(=O)c2ccc(Br)c(S(=O)(=O)N3CCOCC3)c2)NC(=O)NC1C (stereo not given)	none (no result: BAZ2B inh, G9a inh)
COc1ccc(Br)cc1CNC(=O)CSc1cc(=O)n(C)c2ccccc12	none (no result: BAZ2B inh)
Cc1cc(C(=O)NCc2cccnc2)no1	none
COc1cccc(Cc2nc3ccccc3nc2SCC(=O)NCc2ccc(C)cc2)c1	none
CCCCCCCCC(=O)N/N=C(\C)c1cccnc1	JMJD2A Tudor 89.1µM, G9a inh 10µM
S=C1NCCc2ccccc2C1c1ccccc1Cl (stereo not given)	JMJD2A Tudor inconclusive, BAZ2B inh 44.7µM
N#CC1=C(N)NC(SCc2ccc(Cl)cc2)=C(C#N)C12CCCCC2	JMJD2A Tudor inconclusive
